The list is not random: actives were taken first. Their share in the collection is about 1.4%.
APOBEC3G inh: APOBEC3G DNA deaminase inhibitors, primary screen, biochemical, fluorescence, single-stranded DNA substrate, uHTS; recombinant A3G, ssDNA deamination FAM/TAMRA fluorescence; inhibition, % at 20 µM; 330,000 compounds, 0.28% hits;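 active = inhibition of at least 40% at 20 µM, with no more than 30% in the related APOBEC3A deaminase screen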;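 also: plate controls were DMSO wells with A3G for no effect and wells lacking A3G enzyme for full effect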
Target sequence (Q9HC16 whole entry, looked up): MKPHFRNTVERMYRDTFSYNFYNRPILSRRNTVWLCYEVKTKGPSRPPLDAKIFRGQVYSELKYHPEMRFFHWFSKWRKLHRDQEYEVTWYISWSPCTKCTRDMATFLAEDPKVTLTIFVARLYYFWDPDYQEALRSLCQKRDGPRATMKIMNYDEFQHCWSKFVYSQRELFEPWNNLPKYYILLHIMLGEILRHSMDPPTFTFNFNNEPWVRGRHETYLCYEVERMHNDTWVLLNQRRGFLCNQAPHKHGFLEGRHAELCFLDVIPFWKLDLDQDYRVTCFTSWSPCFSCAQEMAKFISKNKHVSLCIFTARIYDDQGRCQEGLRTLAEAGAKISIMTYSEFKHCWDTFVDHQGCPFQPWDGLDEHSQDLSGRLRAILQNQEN
LANA-H2A inh: blockers of LANA interaction with H2A/H2B – biochemical, FP readout, HTS, primary screen. cell-free LANA-H2A/H2B peptide, fluorescence polarization. AID 2629, 2010. Protein LANA1 (Human herpesvirus 8 type P (isolate GK18)), Q9QR71. inhibition, % (concentration not given with the values). 320,000 compounds, 0.6% hits; in the data active = inhibition mostly above about 10%, no sharp cut-off; inactive = mostly below about 6.7%
HDAC3 inhib: HDAC3 deacetylase inhibitors, primary screen, biochemical, fluorescence, cell-free homogeneous; Histone deacetylase 3 (Homo sapiens), O15379; recombinant HDAC3, fluorogenic peptide/trypsin coupled; inhibition, % at 8.3 µM; 320,000 compounds, 0.15% hits; AID 2718, 2010; in the data active = inhibition above about 26%, passing the limit was not always enough; inconclusive = no clear call, values can overlap the other calls
APOBEC3A inh: APOBEC3A ssDNA deaminase inhibitors, primary screen, selectivity assay for APOBEC3G inhibitor project, biochemical, FAM/TAMRA oligo cleavage fluorescence | DNA dC->dU-editing enzyme APOBEC-3A (Homo sapiens), P31941 | recombinant A3A, FAM/TAMRA ssDNA deamination fluorescence | inhibition, % at 20 µM | 330,000 compounds, 0.41% hits | AID 493011, 2011;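 active = at least 40% inhibition at 20 µM here, with at most 30% in a related deaminase screen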;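 also: plate controls were A3A with DMSO for no effect and wells lacking A3A enzyme for full effect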
A3G conf: APOBEC3G deaminase inhibitor retest, confirmation, biochemical, fluorescence, single-stranded DNA substrate, single concentration; recombinant A3G ssDNA deaminase, UDG/FAM-TAMRA fluorescence; inhibition, % at 20 µM; 890 compounds, 72% hits; shares compounds with APOBEC3G inh; AID 493152, 2011;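 active = inhibition reaching a set limit in any replicate at 20 µM, the limit being 80% of the first screen's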
UDG A3G counter: E. coli UDG inhibitors, confirmation, counter-screen for APOBEC3G inhibitor project, biochemical, single concentration, fluorescence, FAM/TAMRA oligo. shares compounds with APOBEC3G inh. UDG counterscreen. inhibition, % at 20 µM. 710 tested, under 10 active. AID 504715, 2011;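 active = compounds giving 40% or more inhibition at 20 µM in any one of the three replicates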;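 also: plate controls were DMSO wells with UDG and oligo for no effect and DMSO wells lacking both for full effect; inhibitors lower the FAM signal released by uracil excision and alkaline cleavage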
Target sequence (P12295 whole entry, looked up): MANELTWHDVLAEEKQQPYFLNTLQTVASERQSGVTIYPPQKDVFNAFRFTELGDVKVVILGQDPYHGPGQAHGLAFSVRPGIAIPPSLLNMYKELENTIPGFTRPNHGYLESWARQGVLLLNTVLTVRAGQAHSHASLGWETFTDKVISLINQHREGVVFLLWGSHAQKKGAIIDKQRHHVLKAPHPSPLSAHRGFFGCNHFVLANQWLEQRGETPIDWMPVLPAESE
* = called active by the depositor; ? = inconclusive; nt = no result given.

SMILES | APOBEC3G inh | LANA-H2A inh | HDAC3 inhib | APOBEC3A inh | A3G conf | UDG A3G counter
CN(C)S(=O)(=O)c1cccc(NC(=O)Cc2ccc(Cl)cc2)c1 | -8 | -1 | -7 | 8 | nt | nt
Cc1nc2nc[nH]n2c(=O)c1CCOC(=O)c1c(F)cccc1F | -7 | -1 | 1 | -3 | nt | nt
CC1CCc2c(sc(NC(=O)c3nc4ncccn4n3)c2C#N)C1 (stereo not given) | 54* | -4 | -1 | 3 | 40* | -2
CN1CCN(C(=O)c2sc(=S)n(-c3ccccc3)c2N)CC1 | 66* | 5 | 11 | -4 | 81* | 2
Nc1ccccc1NC(=O)c1ccccc1N | -5 | 1 | 20 | -4 | nt | nt
Cc1[nH]c(=O)[nH]c(=S)c1C(=O)Nc1ccc(Cl)c(Cl)c1 | 60* | -2 | 3 | -1 | 74* | -6
COc1cc(C2CC(=O)N3CN(c4ccccc4C)CSC3=C2C#N)cc(OC)c1OC (stereo not given) | 49* | 4 | -2 | 0 | 33* | nt
O=C(Nc1cccc(NC(=O)c2ccc(Cl)cc2Cl)c1)c1cccnc1 | -6 | -1 | -3 | 4 | nt | nt
N#Cc1c(-c2cccnc2)c2c([nH]c1=S)CCCC2 | 50* | 7 | ? | -1 | 86* | -2
CCC(=O)NC(=S)NNC(=O)c1ccccc1[N+](=O)[O-] | 61* | 1 | -7 | -5 | 2 | -5
COc1ccccc1NS(=O)(=O)c1cc(N)ccc1N1CCCCC1 | 49* | -2 | 10 | 5 | 62* | 0
Cc1cc(C)n(CCc2nc(-c3ccc(C)o3)cs2)n1 | 47* | -3 | 0 | 2 | 40* | nt
Cc1ccc2c(c1)-c1c(ssc1=S)C(C)(C)N2C(=O)c1ccco1 | 42* | 1 | -1 | 0 | 55* | -4
O=C(Cc1ccccc1)NC(=S)Nc1ccc(OC(F)F)cc1 | -1 | 0 | 3 | -2 | nt | nt
CCCCn1c(O)c(/C=C2\C=NN=C2c2ccccc2)sc1=S | -3 | -1 | -3 | 1 | nt | nt
O=C(CSC(=O)c1ccccc1)Nc1ccccc1F | 41* | -4 | 10 | 1 | 37* | -3
Cn1c(-c2cc(Br)ccc2O)n[nH]c1=S | 48* | -4 | -7 | -5 | 83* | -5
CCOC(=O)CNC(=O)c1ccc(OCC(F)(F)F)cc1 | -1 | 6 | 1 | 3 | nt | nt
COC(=O)c1c(-c2ccc(C(C)(C)C)cc2)csc1NC(=O)C1C2CCC(O2)C1C(=O)O (stereo not given) | 58* | 6 | 12 | 0 | 24* | -4
CC(C)Nc1nc(NC(C)C)nc(Nn2cnnc2)n1 | 1 | 4 | 7 | -1 | nt | nt
CCC1(c2ccccc2)ON(c2c(Br)cccc2Br)C1=O (stereo not given) | 4 | 7 | 0 | 1 | nt | nt
Cc1cc(C(=O)NNC(=O)/C=C/c2ccco2)c(C)o1 | 30 | nt | nt | 30 | nt | nt
O=c1[nH]c(SCc2n[nH]c(=S)n2-c2ccccc2)nc2ccccc12 | 60* | 1 | 6 | -3 | 86* | -4
Cc1cc(-c2csc(N)n2)c(C)n1C | 44* | -8 | 12 | 7 | 17* | -3
O=C(c1cccc(Cl)c1)N1CCCc2ccccc21 | -4 | 9 | 4 | -1 | nt | nt
SMILES | APOBEC3G inh | LANA-H2A inh | HDAC3 inhib | APOBEC3A inh | A3G conf | UDG A3G counter
Cc1cnc(NC(=O)Nc2ccc(OCc3ccccc3)cc2)c(Br)c1 | -6 | -7 | 5 | -4 | nt | nt
O=c1[nH]c(-c2ccncc2)nc2ccccc12 | 58* | -4 | 3 | 9 | 56* | -2
CC(C)OC(=O)CSc1nnc(-c2ccc(C(C)(C)C)cc2)n1N | 42* | -3 | 6 | 3 | 28 | nt
CC(C)Cc1ccc(C(=O)Nc2ccc(Cc3ccncc3)cc2)o1 | -12 | -4 | 0 | -4 | nt | nt
COc1ccc(-c2nc3ccccc3c(=O)n2NC(=S)N(C)C)cc1 | 52* | nt | nt | -2 | 64* | 5
COc1ccc(-c2csc(NC(=O)C3CCN(c4ncnc5sc(C)c(C)c45)CC3)n2)cc1OC | -11 | 0 | 4 | -3 | nt | nt
COc1ccc(N(Cc2ccccc2)S(=O)(=O)c2cccc(C(=O)NCC3CCCO3)c2)cc1 (stereo not given) | -2 | nt | nt | -2 | nt | nt
CN(CC(=O)Nc1c(Cl)cccc1Cl)C(=O)c1ccccc1SCC(=O)N1CCCC1 | 2 | -1 | 1 | -1 | nt | nt
CCC1(C)Cc2c(C#N)c(N)sc(=S)c2CO1 (stereo not given) | 17 | 1 | -9 | -1 | nt | nt
Cc1c(Cl)c([N+](=O)[O-])nn1CC(=O)NCC(C)C | 48* | 0 | 9 | -1 | -7 | -1
CN1CCN(c2cc(N3CCN(C(=O)c4ccco4)CC3)c3c4c(onc24)-c2ccccc2C3=O)CC1 | 0 | -4 | 2 | 9 | nt | nt
CCOc1ccc(C(=S)N2CCCC2)cc1OCC | 5 | -2 | 3 | -3 | nt | nt
Cc1cc(OCC(=O)N(C)c2ccccc2)cc2c1C(=O)CC(C)(C)O2 | 59* | -1 | -1 | 2 | 1 | nt
COc1ccc(OC)c(C2CC(=O)N3CN(c4ccccc4F)CSC3=C2C#N)c1 (stereo not given) | 67* | 0 | ? | -1 | 21 | -3
COc1cc(/C=N/N2CCN(Cc3ccc(C)cc3)CC2)cc(OC)c1O | 54* | 2 | 8 | 1 | -1 | nt
S=c1[nH]nc(-c2ccco2)n1C1CCCCC1 | 44* | 3 | 3 | -2 | 84* | 0
O=C(CSc1nc(=O)n(CCCN2CCOCC2)c2c1CCC2)Nc1cccc(F)c1 | -3 | -1 | 1 | 0 | nt | nt
COc1ccc(C(=O)c2coc3ccc(OC(C)=O)cc23)cc1 | -2 | 6 | 7 | 0 | nt | nt
O=C(CN1CCCC1c1cccs1)Nc1cccc(S(=O)(=O)N2CCCC2)c1 (stereo not given) | -7 | 1 | -5 | -6 | nt | nt
O=C(Nc1ccnn1C1CCN(Cc2ccc(CO)o2)CC1)c1ccc2c(c1)OCO2 | -5 | -1 | 11 | -1 | nt | nt
C=CCCC(=O)Nc1ccc(Br)cn1 | 55* | 3 | 6 | 0 | 13 | nt
Cc1ccc(Nc2nc(N3CCOCC3)nc(N3CCOCC3)n2)cc1 | -3 | -2 | 0 | -1 | nt | nt
